This is an account of results in paper PMC7862700, “An all-to-all approach to the identification of sequence-specific readers for epigenetic DNA modifications on cytosine”.

Chain of ETV1 (P50549 whole entry): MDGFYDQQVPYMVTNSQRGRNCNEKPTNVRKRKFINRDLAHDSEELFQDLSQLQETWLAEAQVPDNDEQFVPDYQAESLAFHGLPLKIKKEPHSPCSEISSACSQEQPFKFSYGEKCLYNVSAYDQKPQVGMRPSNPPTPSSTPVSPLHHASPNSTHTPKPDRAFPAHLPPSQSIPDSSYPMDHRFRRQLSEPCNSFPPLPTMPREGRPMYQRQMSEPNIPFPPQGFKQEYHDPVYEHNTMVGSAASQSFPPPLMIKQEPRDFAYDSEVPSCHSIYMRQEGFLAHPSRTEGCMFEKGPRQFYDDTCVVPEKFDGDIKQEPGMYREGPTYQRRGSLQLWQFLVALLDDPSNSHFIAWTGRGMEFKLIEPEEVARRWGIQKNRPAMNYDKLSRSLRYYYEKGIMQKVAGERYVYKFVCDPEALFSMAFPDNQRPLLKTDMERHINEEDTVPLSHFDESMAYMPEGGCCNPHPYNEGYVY

One test deals with CRX (Homo sapiens, UniProt O43186 1-299). As to the kind of experiment: DAPPL (digital affinity profiling via proximity ligation, sequencing); 10 mM Tris-HCl pH 7.5, 50 mM NaCl, 1 mM DTT, 4% glycerol, room temperature, 30 min; GST-TFs on glutathione beads, 16-mer random dsDNA library, 0.1% formaldehyde crosslink after washing; high values mean tight binding. The following applies: protein: recombinant; tags: N-terminal GST; dsDNA, one strand shown. The gist of the method: (§1)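 Beads coated with glutathione captured GST-fused human transcription factors that had been expressed in yeast, and the factors were then given DNA barcodes and pooled with a tag-only sample. The pools were incubated with 200 nmole of a random double-stranded 16-mer DNA library in Tris/NaCl/DTT/glycerol buffer for 30 min at room temperature, washed, crosslinked with 0.1% formaldehyde and proximity-ligated with BsaI/T4 ligase at 37 °C for 1 h. PCR amplification and Illumina NextSeq500 sequencing came last. Binding signal is each hexamer's read frequency for a factor divided by its frequency for the tag-only sample.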
Chain of CRX (O43186 whole entry, the tested form may be a part): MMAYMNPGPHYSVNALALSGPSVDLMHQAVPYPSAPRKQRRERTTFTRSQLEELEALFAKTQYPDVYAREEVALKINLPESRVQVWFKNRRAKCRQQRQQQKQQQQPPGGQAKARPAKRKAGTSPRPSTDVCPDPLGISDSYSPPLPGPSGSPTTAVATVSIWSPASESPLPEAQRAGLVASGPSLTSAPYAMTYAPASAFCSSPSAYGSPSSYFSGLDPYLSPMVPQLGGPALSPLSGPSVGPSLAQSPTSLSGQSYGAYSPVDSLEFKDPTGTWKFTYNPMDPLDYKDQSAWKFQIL
As for TGGCAA, the binding signal was 1.07 fold enrichment (6-mer frequency, TF over GST control).
Consider AATAAC, for which the binding signal was 1.32 fold enrichment (6-mer frequency, TF over GST control).
The same measure, in the same setting: the same measure for ATTTGT: 1.58 fold enrichment (6-mer frequency, TF over GST control); for CTGGCA: 1.19 fold enrichment (6-mer frequency, TF over GST control).
As to GCTTAT, the binding signal is 2.89 fold enrichment (6-mer frequency, TF over GST control).
With TGTCTA, the binding signal is 1.05 fold enrichment (6-mer frequency, TF over GST control).
Still for that read-out and setting: the same measure for GCCGAT: 1.46 fold enrichment (6-mer frequency, TF over GST control); for ATTGGG: 1.22 fold enrichment (6-mer frequency, TF over GST control); for TTGATC: 1.71 fold enrichment (6-mer frequency, TF over GST control).
On the same count and under the same terms, the same measure for AATCGC: 1.62 fold enrichment (6-mer frequency, TF over GST control).
On the same count and under the same terms, the same measure for CCTCTC: 1.16 fold enrichment (6-mer frequency, TF over GST control).
CCTCTT: the binding signal is 1.81 fold enrichment (6-mer frequency, TF over GST control).
Turning to TTTGGA, the binding signal is 1.48 fold enrichment (6-mer frequency, TF over GST control).
The same measure, in the same setting: the same measure for TCTACA: 1.17 fold enrichment (6-mer frequency, TF over GST control); for TCTCGC: 1.84 fold enrichment (6-mer frequency, TF over GST control).
As for CTGATG, the binding signal is 1.46 fold enrichment (6-mer frequency, TF over GST control).
Consider CTGATC, for which the binding signal is 1.95 fold enrichment (6-mer frequency, TF over GST control).
In the case of CTCATC, the binding signal is 1.32 fold enrichment (6-mer frequency, TF over GST control).
Consider ATATTT, for which the binding signal is 1.6 fold enrichment (6-mer frequency, TF over GST control).
The same measure, in the same setting: the same measure for TACAAT: 1.44 fold enrichment (6-mer frequency, TF over GST control).
The same measure, in the same setting: the same measure for CACTTG: 1.1 fold enrichment (6-mer frequency, TF over GST control); for TACGTT: 1.34 fold enrichment (6-mer frequency, TF over GST control).
Still for that read-out and setting: then CATTCG, with 1.14 fold enrichment (6-mer frequency, TF over GST control); and CCTTCG, with 1.28 fold enrichment (6-mer frequency, TF over GST control).
TGACCT: the binding signal is 1.36 fold enrichment (6-mer frequency, TF over GST control).
In the case of TATAAC, the binding signal is 1.43 fold enrichment (6-mer frequency, TF over GST control).
On the same count and under the same terms, the same measure for CTTTCA: 1.25 fold enrichment (6-mer frequency, TF over GST control); for AATATT: 1.61 fold enrichment (6-mer frequency, TF over GST control); for CTTGCA: 1.15 fold enrichment (6-mer frequency, TF over GST control).
With TTGCGG, the binding signal is 1.05 fold enrichment (6-mer frequency, TF over GST control).
The same measure, in the same setting: then TCTGTT, with 1.27 fold enrichment (6-mer frequency, TF over GST control).
On the same count and under the same terms, then TCCTGG, with 1.27 fold enrichment (6-mer frequency, TF over GST control).
As for CGAAAA, the binding signal is 1.12 fold enrichment (6-mer frequency, TF over GST control).
Take TAATCC: the binding signal was 7.84 fold enrichment (6-mer frequency, TF over GST control).
Same read-out and setting: the same measure for TTTCTT: 1.46 fold enrichment (6-mer frequency, TF over GST control).
For CTCAGC, the binding signal is 1.31 fold enrichment (6-mer frequency, TF over GST control).
As to ACTTGT, the binding signal is 1.1 fold enrichment (6-mer frequency, TF over GST control).
As for CTTCTA, the binding signal was 1.87 fold enrichment (6-mer frequency, TF over GST control).
Take TTCGAT: the binding signal is 1.56 fold enrichment (6-mer frequency, TF over GST control).
With TCTCCG, the binding signal was 1.37 fold enrichment (6-mer frequency, TF over GST control).

The next test has as its target ETV1 (Homo sapiens, UniProt P50549 1-477). Described as above. The following applies: protein: recombinant; tags: N-terminal GST; dsDNA, one strand shown. The gist of the method: as §1
Regarding TGGCAA, the binding signal was 1.16 fold enrichment (6-mer frequency, TF over GST control).
For AATAAC, the binding signal was 1.15 fold enrichment (6-mer frequency, TF over GST control).
ATTTGT: the binding signal was 1.23 fold enrichment (6-mer frequency, TF over GST control).
Still for that read-out and setting: then CTGGCA, with 1.27 fold enrichment (6-mer frequency, TF over GST control); and GCTTAT, with 1.35 fold enrichment (6-mer frequency, TF over GST control); and TGTCTA, with 1.24 fold enrichment (6-mer frequency, TF over GST control).
Regarding GCCGAT, the binding signal was 1.07 fold enrichment (6-mer frequency, TF over GST control).
Regarding ATTGGG, the binding signal was 1.2 fold enrichment (6-mer frequency, TF over GST control).
Regarding TTGATC, the binding signal was 1.15 fold enrichment (6-mer frequency, TF over GST control).
Same read-out and setting: then AATCGC, with 1.15 fold enrichment (6-mer frequency, TF over GST control); and CCTCTC, with 1.42 fold enrichment (6-mer frequency, TF over GST control).
For CCTCTT, the binding signal is 1.55 fold enrichment (6-mer frequency, TF over GST control).
For the sequence TTTGGA, the binding signal was 1.24 fold enrichment (6-mer frequency, TF over GST control).
Same read-out and setting: then TCTACA, with 1.16 fold enrichment (6-mer frequency, TF over GST control).
With TCTCGC, the binding signal is 1.75 fold enrichment (6-mer frequency, TF over GST control).
In the case of CTGATG, the binding signal is 1.61 fold enrichment (6-mer frequency, TF over GST control).
For CTGATC, the binding signal is 1.43 fold enrichment (6-mer frequency, TF over GST control).
Same read-out and setting: the same measure for CTCATC: 1.4 fold enrichment (6-mer frequency, TF over GST control).
Still for that read-out and setting: then ATATTT, with 1.56 fold enrichment (6-mer frequency, TF over GST control); and TACAAT, with 1.33 fold enrichment (6-mer frequency, TF over GST control); and CACTTG, with 1.36 fold enrichment (6-mer frequency, TF over GST control).
Still for that read-out and setting: then TACGTT, with 1.29 fold enrichment (6-mer frequency, TF over GST control).
Regarding CATTCG, the binding signal was 1.16 fold enrichment (6-mer frequency, TF over GST control).
Still for that read-out and setting: the same measure for CCTTCG: 1.5 fold enrichment (6-mer frequency, TF over GST control); for TGACCT: 1.88 fold enrichment (6-mer frequency, TF over GST control).
Still for that read-out and setting: the same measure for TATAAC: 1.25 fold enrichment (6-mer frequency, TF over GST control); for CTTTCA: 1.45 fold enrichment (6-mer frequency, TF over GST control).
Same read-out and setting: then AATATT, with 1.36 fold enrichment (6-mer frequency, TF over GST control); and CTTGCA, with 1.41 fold enrichment (6-mer frequency, TF over GST control); and TTGCGG, with 1.27 fold enrichment (6-mer frequency, TF over GST control).
As for TCTGTT, the binding signal was 1.41 fold enrichment (6-mer frequency, TF over GST control).
Consider TCCTGG, for which the binding signal was 1.68 fold enrichment (6-mer frequency, TF over GST control).
Consider CGAAAA, for which the binding signal is 1.06 fold enrichment (6-mer frequency, TF over GST control).
On to TAATCC, for which the binding signal is 1.26 fold enrichment (6-mer frequency, TF over GST control).
Still for that read-out and setting: then TTTCTT, with 1.38 fold enrichment (6-mer frequency, TF over GST control); and CTCAGC, with 1.28 fold enrichment (6-mer frequency, TF over GST control); and ACTTGT, with 1.29 fold enrichment (6-mer frequency, TF over GST control).
Still for that read-out and setting: the same measure for CTTCTA: 1.49 fold enrichment (6-mer frequency, TF over GST control).
The same measure, in the same setting: the same measure for TTCGAT: 1.34 fold enrichment (6-mer frequency, TF over GST control); for TCTCCG: 1.48 fold enrichment (6-mer frequency, TF over GST control).
